Data reported in PubChem BioAssay (NCATS).
Results filed as inconclusive are left out. Entries that show only a call come without a potency. The source made the active and inactive calls. Calls follow the shape of the dose curve; as a rule, active = well fitted curve in the direction sought with a large enough effect; inconclusive = small, poorly fitted or top-dose-only effect, or another doubt; inactive = no such curve, though single readings can be large; an effect the other way counts as inactive or inconclusive.

Legend:
[1] = target: Voltage-gated inwardly rectifying potassium channel KCNH2 (Homo sapiens) (UniProt Q12809); assay: qHTS Assay for Small Molecule Inhibitors of the Human hERG Channel Activity (AID 588834);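 also: lower thallium flux fluorescence means stronger hERG block; nearly all actives have a fitted effect of over 50% in size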; also: potency is read from the fitted curve at half-maximal effect
In short: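 Step 1: BacMam hERG transduction of U2OS, 4 hrs RT. Step 2: overnight 37 °C, plate 2000 cells/well, 4 hr. Step 3: FluxOR load, compound 10 min, stimulate, read fluorescence.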

[2] = target: Luciferin 4-monooxygenase (Photinus pyralis) (UniProt P08659); assay: Biochemical firefly luciferase enzyme assay for NPC (AID 624030);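 also: purified P. pyralis luciferase at 10 nM with luciferin and ATP substrate; series mostly up to about 59 µM; nearly all actives have a fitted effect of over 70% in size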
In short: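 Counter-screen for direct inhibition of the luciferase enzyme by approved-drug library compounds, run at 10 nM enzyme in 50 mM Tris acetate (final). Luminescence was read within 5 min of enzyme-buffer addition and normalized to PTC124 versus DMSO (0%).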

[3] = S16 Schwann cell viability assay (CellTiter-Glo assay) (AID 624031); also: nearly all actives have a fitted effect of over 70% in size; also: potency is read from the fitted curve at half-maximal effect
In short: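 Native S16 Schwann cells (rat), serum-containing medium, overnight attachment then 24 h drug exposure at 37 °C/5% CO2. CellTiter-Glo ATP signal; normalized to cell-free and vehicle wells.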

[4] = S16 Schwann cell PMP22 intronic element firefly luciferase assay (AID 624032); also: nearly all actives have a fitted effect of over 30% in size; also: potency is read from the fitted curve at half-maximal effect
In short: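 Rat S16 Schwann cells stably carrying a PMP22 intronic element-driven Fluc reporter were seeded overnight, then exposed to compounds for 24 h at 37 °C. Luminescence was normalized to PTC124 (positive control) and DMSO (0% activity).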

Chain of Luciferin 4-monooxygenase (Photinus pyralis) (P08659 whole entry, looked up): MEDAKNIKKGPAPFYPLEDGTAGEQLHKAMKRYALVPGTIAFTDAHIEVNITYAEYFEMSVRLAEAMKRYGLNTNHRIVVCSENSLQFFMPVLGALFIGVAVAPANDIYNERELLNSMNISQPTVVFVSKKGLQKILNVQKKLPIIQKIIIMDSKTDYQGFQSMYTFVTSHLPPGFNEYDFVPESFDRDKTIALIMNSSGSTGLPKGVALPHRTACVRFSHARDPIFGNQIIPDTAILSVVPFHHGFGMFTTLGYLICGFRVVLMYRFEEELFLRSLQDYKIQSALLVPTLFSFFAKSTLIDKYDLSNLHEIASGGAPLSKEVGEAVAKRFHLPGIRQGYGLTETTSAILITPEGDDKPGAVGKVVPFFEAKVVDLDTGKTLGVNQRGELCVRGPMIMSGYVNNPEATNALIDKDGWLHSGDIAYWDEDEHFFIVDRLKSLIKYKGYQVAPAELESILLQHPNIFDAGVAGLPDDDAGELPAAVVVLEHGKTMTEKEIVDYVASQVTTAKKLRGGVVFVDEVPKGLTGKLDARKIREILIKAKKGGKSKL
Chain of Voltage-gated inwardly rectifying potassium channel KCNH2 (Homo sapiens) (Q12809 whole entry, looked up): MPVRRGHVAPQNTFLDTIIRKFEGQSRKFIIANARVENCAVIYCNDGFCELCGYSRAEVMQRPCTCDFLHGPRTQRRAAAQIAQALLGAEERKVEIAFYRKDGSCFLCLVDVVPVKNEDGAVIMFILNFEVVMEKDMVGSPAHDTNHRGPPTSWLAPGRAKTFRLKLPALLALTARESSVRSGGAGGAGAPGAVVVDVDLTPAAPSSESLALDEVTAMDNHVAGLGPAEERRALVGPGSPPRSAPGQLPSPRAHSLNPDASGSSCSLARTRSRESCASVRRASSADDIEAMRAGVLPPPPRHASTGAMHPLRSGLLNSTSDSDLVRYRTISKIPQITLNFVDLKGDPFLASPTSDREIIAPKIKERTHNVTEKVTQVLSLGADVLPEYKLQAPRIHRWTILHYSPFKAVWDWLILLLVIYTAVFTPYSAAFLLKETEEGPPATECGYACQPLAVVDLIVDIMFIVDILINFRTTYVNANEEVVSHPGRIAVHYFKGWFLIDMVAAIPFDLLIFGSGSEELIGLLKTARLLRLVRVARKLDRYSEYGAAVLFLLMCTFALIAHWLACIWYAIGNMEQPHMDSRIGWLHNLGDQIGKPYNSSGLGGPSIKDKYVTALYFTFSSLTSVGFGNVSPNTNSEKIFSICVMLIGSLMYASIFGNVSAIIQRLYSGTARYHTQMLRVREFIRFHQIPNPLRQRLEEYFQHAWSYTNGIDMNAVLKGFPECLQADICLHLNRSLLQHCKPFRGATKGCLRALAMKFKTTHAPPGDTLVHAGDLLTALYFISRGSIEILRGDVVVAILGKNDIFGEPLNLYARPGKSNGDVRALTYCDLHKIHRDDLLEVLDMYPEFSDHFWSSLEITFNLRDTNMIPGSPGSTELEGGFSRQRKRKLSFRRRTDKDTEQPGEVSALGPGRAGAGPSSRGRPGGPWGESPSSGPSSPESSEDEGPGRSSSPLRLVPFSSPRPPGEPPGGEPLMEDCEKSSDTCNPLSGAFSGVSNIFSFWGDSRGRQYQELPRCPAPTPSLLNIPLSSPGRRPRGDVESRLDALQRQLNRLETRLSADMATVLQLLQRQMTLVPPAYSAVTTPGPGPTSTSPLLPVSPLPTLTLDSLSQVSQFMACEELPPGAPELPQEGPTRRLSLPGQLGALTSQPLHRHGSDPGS

In the case of `O=C(OCCOCCO)c1ccccc1Nc1cccc(C(F)(F)F)c1`, the Potency [1] is reported as “inactive”, the Potency [2] is reported as “inactive” and the Potency [3] is reported as “inactive”. The Potency [4] was “inactive”.

For `CN1CCN(CCCN2c3ccccc3Sc3ccc(S(=O)(=O)N(C)C)cc32)CC1`, the Potency [1] was 6.31 µM (active), the Potency [2] was “inactive” and the Potency [4] was “inactive”.

For `CCN(CC)CCOC(=O)C(c1ccccc1)C1CCCCC1` (stereo unspecified), the Potency [1] was 12.6 µM (active), the Potency [2] was “inactive” and the Potency [3] was “inactive”. The Potency [4] was “inactive”.

In the case of `c1ccc(OCc2ccc(CCCN3CCOCC3)cc2)cc1`, the Potency [1] is reported as 12.6 µM (active), the Potency [2] is reported as “inactive” and the Potency [4] is reported as “inactive”.

With `Cc1c(C(N)=O)cc([N+](=O)[O-])cc1[N+](=O)[O-]` the Potency [1] was “inactive”, the Potency [2] was “inactive” and the Potency [3] was “inactive”. For the same molecule, the Potency [4] was “inactive”.

With `O=C(CCN1CCC(c2ccccc2)C1)c1ccc2c(c1)OCCO2` (stereo unspecified) the Potency [1] was 15.8 µM (active), the Potency [2] was “inactive” and the Potency [3] was 28.7 µM (active). For the same molecule, the Potency [4] was 25.6 µM (active).

For `NC(=O)C(=O)N/N=C/c1ccc([N+](=O)[O-])o1`, the Potency [1] was “inactive”, the Potency [2] was “inactive” and the Potency [4] was 32.2 µM (active).

For `CC(C)=CCC1C(=O)N(c2ccccc2)N(c2ccccc2)C1=O`, the Potency [1] was “inactive”, the Potency [2] was “inactive” and the Potency [3] was “inactive”. For the same molecule, the Potency [4] was “inactive”.

For `Cc1ccc(O)c2ncccc12`, the Potency [1] was “inactive”, the Potency [2] was “inactive” and the Potency [4] was “inactive”.

For `CN=C(NC#N)Nc1ccc(C2=NNC(=O)CC2C)cc1` (stereo unspecified), the Potency [1] was “inactive”, the Potency [2] was “inactive” and the Potency [3] was “inactive”. The Potency [4] was “inactive”.

For `CC(C)COC(=O)c1ccc(N)cc1`, the Potency [1] was “inactive” and the Potency [3] was “inactive”.

In the case of `CN1CCC[C@@H]1c1cccnc1`, the Potency [1] is reported as “inactive”, the Potency [2] is reported as “inactive” and the Potency [3] is reported as “inactive”. The Potency [4] was “inactive”.

With `CC(=O)Oc1ccc(C(=C2CCCCC2)c2ccc(OC(C)=O)cc2)cc1` the Potency [1] was “inactive”, the Potency [2] was “inactive” and the Potency [3] was “inactive”. The Potency [4] was “inactive”.

For `O=C(Nc1ccc(Cl)c(Cl)c1)C1CC1`, the Potency [1] was “inactive”, the Potency [3] was “inactive” and the Potency [4] was “inactive”.

For `COc1ccc(/C=C/C(=O)c2ccc(OC)cc2OC)cc1`, the Potency [1] was “inactive”, the Potency [3] was “inactive” and the Potency [4] was “inactive”.

In the case of `CN1C(CCl)Nc2cc(Cl)c(S(N)(=O)=O)cc2S1(=O)=O` (stereo unspecified), the Potency [1] is reported as “inactive”, the Potency [2] is reported as “inactive” and the Potency [3] is reported as “inactive”. For the same molecule, the Potency [4] was 0.161 µM (active).

In the case of `COc1c(C)c2c(c(O)c1C/C=C(\C)CCC(=O)O)C(=O)OC2`, the Potency [1] is reported as “inactive”, the Potency [2] is reported as “inactive” and the Potency [4] is reported as 0.976 µM (active).

With `CC(Cc1cccc(C(F)(F)F)c1)NCCOC(=O)c1ccccc1` (stereo unspecified) the Potency [1] was 10 µM (active), the Potency [2] was “inactive” and the Potency [4] was “inactive”.

With `Cc1ncc(CSSCc2cnc(C)c(O)c2CO)c(CO)c1O` the Potency [1] was “inactive”, the Potency [2] was “inactive” and the Potency [3] was “inactive”. For the same molecule, the Potency [4] was “inactive”.

In the case of `Cc1c(C(C)C)c(=O)n(-c2ccccc2)n1C`, the Potency [1] is reported as “inactive”, the Potency [2] is reported as “inactive” and the Potency [3] is reported as “inactive”. For the same molecule, the Potency [4] was “inactive”.

In the case of `Oc1ccc(Cl)cc1Sc1cc(Cl)ccc1O`, the Potency [2] is reported as “inactive”, the Potency [3] is reported as “inactive” and the Potency [4] is reported as “inactive”.

With `CCCCOc1ccc(OCCCN2CCOCC2)cc1` the Potency [2] was “inactive”, the Potency [3] was “inactive” and the Potency [4] was “inactive”.

For `CCOc1ccc(Cc2nccc3cc(OCC)c(OCC)cc23)cc1OCC`, the Potency [2] was “inactive”, the Potency [3] was “inactive” and the Potency [4] was 2.45 µM (active).

For `Cc1c(C)n(Cc2ccccc2)c2ccc(C(=O)OCCN(C)C)cc12`, the Potency [4] was “inactive”.

With `O=C(N/N=C/c1ccccc1O)c1ccncc1` the Potency [1] was “inactive” and the Potency [4] was “inactive”.

With `COC(=O)C1=C(C)NC(C)=C(C(=O)O[C@@H]2CCCN(Cc3ccccc3)C2)[C@@H]1c1cccc([N+](=O)[O-])c1` the Potency [2] was “inactive”.

With `O=C(O)c1cc2cc(Cc3cccnc3)ccc2o1` the Potency [1] was “inactive”, the Potency [3] was “inactive” and the Potency [4] was “inactive”.

With `COC(=O)[C@H]1[C@H]2C[C@H]3c4[nH]c5ccccc5c4CCN3C[C@H]2CC[C@@H]1O` the Potency [2] was “inactive”, the Potency [3] was “inactive” and the Potency [4] was “inactive”.

For `Cc1ccc(C(=O)C(C)CN2CCCCC2)cc1` (stereo unspecified), the Potency [2] was “inactive”, the Potency [3] was “inactive” and the Potency [4] was “inactive”.

In the case of `CC1(C)OC[C@@H](COC(=O)CCc2ccc(OC[C@@H](O)CNCCNC(=O)N3CCOCC3)cc2)O1`, the Potency [2] is reported as “inactive”.

For `CCN(CCCc1ccccc1)CCCc1ccccc1`, the Potency [2] was “inactive”, the Potency [3] was “inactive” and the Potency [4] was “inactive”.

With `Cc1cccc(C)c1NC(=O)CN1CCN(CCCC(c2ccc(F)cc2)c2ccc(F)cc2)CC1` the Potency [2] was “inactive” and the Potency [4] was “inactive”.

In the case of `CN(C(=O)CN(CCO)CC(=O)N(C)C(C)(C)Cc1ccccc1)C(C)(C)Cc1ccccc1`, the Potency [2] is reported as “inactive”, the Potency [3] is reported as “inactive” and the Potency [4] is reported as “inactive”.

For `CC(C)(C)CC(C)(C)c1ccc(OCCOCC[N+](C)(C)Cc2ccccc2)cc1`, the Potency [2] was “inactive” and the Potency [3] was 32.2 µM (active).

With `O=S1(=O)c2cccc3cccc(c23)N1CCCN1CCN(c2ccc(F)cc2)CC1` the Potency [2] was “inactive”, the Potency [3] was “inactive” and the Potency [4] was “inactive”.

For `Cc1ccc(Nc2c(F)cccc2Cl)c(CC(=O)O)c1`, the Potency [2] was “inactive”.

In the case of `NCCCC[C@H](N[C@@H](CCc1ccccc1)C(=O)O)C(=O)N1CCC[C@H]1C(=O)O`, the Potency [2] is reported as “inactive”, the Potency [3] is reported as “inactive” and the Potency [4] is reported as “inactive”.

In the case of `Clc1ccc2c(c1)CCc1cccnc1C2=C1CCNCC1`, the Potency [2] is reported as “inactive”.
